Test results: PubChem BioAssay
For part of these data: Results with a measured potency or affinity are listed apart. Active and inactive are the calls of the source.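 How the source made its calls, unless noted: active means hit in primary screen, with calcium signal over 5 SD above buffer well mean in both duplicates; inactive means the rest.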

Tests used:
[1] = tested on: TRPC4 beta (transient receptor potential cation channel C4), mouse; test: activators of mouse TRPC4 channel, confirmation, cell-based, Fluo4 calcium, HEK293 TRPC4beta/mu-opioid, duplicates, 10 µM (AID 2426;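 active means fluorescence ratio normalized to control raised more than 50% in primary screen plus both repeat runs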;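 on activation: percent rise of integrated ratio over buffer wells lacking compound which define 0%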); settings: Fluo4 calcium fluorescence, at 10 µM; active compounds read high
[2] = tested on: transient receptor potential cation channel C4 beta (TRPC4), mouse; test: activators of mouse TRPC4 channel, confirmation, cell-based, second round, Fluo4, HEK293 TRPC4beta/mu-opioid, 1 µM (AID 2461;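 active means primary screen active and over 50% activation in each of two duplicate runs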;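 on activation: 0% = wells without test compound as baseline of integrated fluorescence ratio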); settings: Fluo4 calcium fluorescence, at 1 µM; active compounds read high
[3] = tested on: TRPC4 (transient receptor potential cation channel C4 beta), mouse; test: positive allosteric modulators of mouse TRPC4, confirmation, cell-based, second round, Fluo-4, HEK293 TRPC4beta/mu-opioid, 1 µM (AID 2554;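 active means primary screen hit whose fluorescence ratio, in both repeats, exceeds the weak agonist control mean by 3 SD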); settings: DAMGO EC20, Fluo-4 calcium flux, at 1 µM; active compounds read high
[4] = tested on: TRPC4 beta (transient receptor potential cation channel C4), mouse; test: positive allosteric modulators of mouse TRPC4, confirmation, cell-based, Fluo-4, HEK293 TRPC4beta/mu-opioid (AID 2555;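 active means primary screen hit whose calcium fluorescence ratio, in both repeats, exceeds the weak agonist control mean by 3 SD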); settings: DAMGO EC20, Fluo-4 calcium flux, at 10 µM; active compounds read high
[5] = target: Short transient receptor potential channel 4 (Mus musculus) (UniProt Q9QUQ5); test: inhibitors of mouse TRPC4 channel, confirmation, cell-based, Fluo4, HEK293 TRPC4beta/mu-opioid (AID 2636;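 active means calcium signal cut by more than 3 SD below the full-agonist control yet still positive, in both repeats and the earlier primary screen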); settings: DAMGO, Fluo4 calcium flux, at 10 µM; active compounds read high
[6] = target: Short transient receptor potential channel 4 (Mus musculus) (UniProt Q9QUQ5); test: inhibitors of mouse TRPC4 channel, confirmation, cell-based, second round, Fluo4, HEK293 TRPC4beta/mu-opioid, 1 µM (AID 2637;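 active means calcium signal ratio cut to more than 3 SD under the fully stimulated control mean yet still positive, in both repeats and the primary screen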); settings: Fluo4 calcium flux, DAMGO, at 1 µM; active compounds read high
[7] = target: Short transient receptor potential channel 4 (Mus musculus) (UniProt Q9QUQ5); test: TRPC4 positive allosteric modulators, dose response, cell-based, HEK293 TRPC4/mu-opioid, Fluo-4 calcium, EC20 DAMGO (AID 434941;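 active means earlier screen potentiator hit that boosts the TRPC4 ion channel at some dose, with a dose response; inactive means no potentiation, no dose response, or not a prior hit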;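 further: calcium entry triggered by an EC20 dose of DAMGO at the co-expressed mu-opioid receptor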)
[8] = target: Short transient receptor potential channel 4 (Mus musculus) (UniProt Q9QUQ5); test: mouse TRPC4 channel inhibitors, dose response, cell-based, HEK293 TRPC4/mu-opioid, Fluo-4 calcium (AID 434942;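 active means primary screen inhibitor hit that blocks the TRPC4 channel at some tested dose, yielding a dose curve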)
[9] = target: Short transient receptor potential channel 6 (Mus musculus) (UniProt Q61143); test: inhibition of mouse TRPC6 channel, confirmation, selectivity assay for TRPC4 inhibitor project, cell-based, HEK293, membrane potential dye, duplicate (AID 434948;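 active means active in primary screen and both duplicates, each dropping signal beyond three positive-control SD with fluorescence still positive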); settings: HEK293 TRPC6, membrane potential dye fluorescence, at 10 µM, stimulated with maximal-effect acetylcholine; active compounds read high
[10] = target: Short transient receptor potential channel 6 (Mus musculus) (UniProt Q61143); test: activation of mouse TRPC6 channel, confirmation, selectivity assay for TRPC4 activator project, cell-based, HEK293, membrane potential dye, duplicate (AID 434950;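 active means membrane potential signal rise above negative control mean plus 3 SD in both duplicates, also active in the earlier TRPC4 screen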;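 on activation: 0% = buffer only wells and 100% = acetylcholine maximal-effect wells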); settings: HEK293 TRPC6, membrane potential fluorescence, at 10 µM; active compounds read high
[11] = target: Short transient receptor potential channel 6 (Mus musculus) (UniProt Q61143); test: TRPC6 potentiation by TRPC4 potentiator hits, confirmation, selectivity assay for TRPC4 potentiator project, HEK293 cells, membrane potential dye, duplicate (AID 434952;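 active means compound raising the membrane signal above positive-control mean plus 3 SD in both repeats, and a primary screen hit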); settings: HEK293 TRPC6, membrane potential dye fluorescence, at 10 µM, maximal acetylcholine added after compound; active compounds read high
[12] = target: Short transient receptor potential channel 4 (Mus musculus) (UniProt Q9QUQ5); test: calcium flux activators in TRPC4/5HT1a cells, counter-screen for TRPC4 activator project, cell-based, second counter screen, HEK293 TRPC4/5HT1a, Fluo-4 (AID 434977;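 active means calcium signal rise above buffer-control mean plus 5 SD in both duplicates, and also a hit in the primary screen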;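 on activation: plate controls were assay buffer for no effect and maximal serotonin response for full effect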); settings: Fluo-4 calcium flux, at 10 µM; active compounds read high
[13] = calcium flux inhibitors in TRPC4/5HT1a cells, confirmation, counter-screen for TRPC4 inhibitor project, cell-based, second counter screen, HEK293 TRPC4/5HT1a, Fluo-4 (AID 434978;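 active means primary screen active whose calcium signal fell more than 3 SD beyond the full-serotonin control mean in both duplicate plates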;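 on outcome: serotonin given first at submaximal then at maximal dose after compound preincubation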); settings: Fluo-4 calcium flux, at 10 µM, serotonin added to trigger calcium flux; active compounds read high
[14] = tested on: TRPC4 (mouse), co-expressed with 5HT1a in HEK293; test: calcium flux potentiators in TRPC4/5HT1a cells, confirmation, counter-screen for TRPC4 potentiator project, cell-based, second counter screen, HEK293 TRPC4/5HT1a, Fluo-4 (AID 434979;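 active means signal rise over 3 SD above mean of control wells given weak agonist, in both repeats and first screen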); settings: Fluo-4 calcium flux, at 10 µM, serotonin added at its EC20 dose; active compounds read high
[15] = calcium flux activation in mu-opioid HEK293 cells, confirmation, counter-screen for TRPC4 activator project, cell-based, HEK293 mu-opioid receptor line (AID 449723); settings: Fluo-4 calcium fluorescence, at 10 µM; active compounds read high;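 further: counter screen cells carry the mu-opioid receptor alone and lack TRPC4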
[16] = calcium flux enhancement in mu-opioid HEK293 cells, confirmation, counter-screen for TRPC4 allosteric potentiator project, cell-based, HEK293 mu-opioid receptor line (AID 449724;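 active means calcium signal rise more than 3 SD above the low-dose agonist control mean, in both duplicate plates and the primary screen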); settings: Fluo-4 calcium flux, at 10 µM, compound added before EC20 DAMGO stimulus; active compounds read high

Chain of Short transient receptor potential channel 6 (Mus musculus) (Q61143 whole entry, looked up): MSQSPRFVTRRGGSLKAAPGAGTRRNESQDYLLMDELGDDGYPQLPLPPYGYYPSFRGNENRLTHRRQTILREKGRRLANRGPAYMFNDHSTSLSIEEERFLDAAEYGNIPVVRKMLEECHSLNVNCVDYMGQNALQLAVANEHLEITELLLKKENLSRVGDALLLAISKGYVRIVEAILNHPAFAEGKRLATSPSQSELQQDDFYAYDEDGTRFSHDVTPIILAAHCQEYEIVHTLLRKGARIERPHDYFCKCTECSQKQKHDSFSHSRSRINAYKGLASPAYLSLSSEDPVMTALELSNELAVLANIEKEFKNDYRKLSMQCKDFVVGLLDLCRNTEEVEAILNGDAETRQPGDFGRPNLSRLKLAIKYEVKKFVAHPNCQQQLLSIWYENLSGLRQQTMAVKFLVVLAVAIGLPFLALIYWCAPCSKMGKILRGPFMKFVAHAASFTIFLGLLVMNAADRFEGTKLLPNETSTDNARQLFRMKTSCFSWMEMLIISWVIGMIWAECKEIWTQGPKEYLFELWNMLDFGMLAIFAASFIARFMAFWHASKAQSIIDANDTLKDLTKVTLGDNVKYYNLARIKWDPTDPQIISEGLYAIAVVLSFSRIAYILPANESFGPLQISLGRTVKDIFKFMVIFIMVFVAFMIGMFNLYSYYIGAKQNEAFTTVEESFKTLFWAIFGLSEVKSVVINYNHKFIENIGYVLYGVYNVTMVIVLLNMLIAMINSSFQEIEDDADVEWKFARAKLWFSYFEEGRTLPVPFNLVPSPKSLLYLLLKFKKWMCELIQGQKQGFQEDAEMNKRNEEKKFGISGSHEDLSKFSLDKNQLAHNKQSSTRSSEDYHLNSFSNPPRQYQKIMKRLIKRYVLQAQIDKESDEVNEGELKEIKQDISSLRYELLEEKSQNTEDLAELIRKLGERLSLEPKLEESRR
Chain of Short transient receptor potential channel 4 (Mus musculus) (Q9QUQ5 whole entry, looked up): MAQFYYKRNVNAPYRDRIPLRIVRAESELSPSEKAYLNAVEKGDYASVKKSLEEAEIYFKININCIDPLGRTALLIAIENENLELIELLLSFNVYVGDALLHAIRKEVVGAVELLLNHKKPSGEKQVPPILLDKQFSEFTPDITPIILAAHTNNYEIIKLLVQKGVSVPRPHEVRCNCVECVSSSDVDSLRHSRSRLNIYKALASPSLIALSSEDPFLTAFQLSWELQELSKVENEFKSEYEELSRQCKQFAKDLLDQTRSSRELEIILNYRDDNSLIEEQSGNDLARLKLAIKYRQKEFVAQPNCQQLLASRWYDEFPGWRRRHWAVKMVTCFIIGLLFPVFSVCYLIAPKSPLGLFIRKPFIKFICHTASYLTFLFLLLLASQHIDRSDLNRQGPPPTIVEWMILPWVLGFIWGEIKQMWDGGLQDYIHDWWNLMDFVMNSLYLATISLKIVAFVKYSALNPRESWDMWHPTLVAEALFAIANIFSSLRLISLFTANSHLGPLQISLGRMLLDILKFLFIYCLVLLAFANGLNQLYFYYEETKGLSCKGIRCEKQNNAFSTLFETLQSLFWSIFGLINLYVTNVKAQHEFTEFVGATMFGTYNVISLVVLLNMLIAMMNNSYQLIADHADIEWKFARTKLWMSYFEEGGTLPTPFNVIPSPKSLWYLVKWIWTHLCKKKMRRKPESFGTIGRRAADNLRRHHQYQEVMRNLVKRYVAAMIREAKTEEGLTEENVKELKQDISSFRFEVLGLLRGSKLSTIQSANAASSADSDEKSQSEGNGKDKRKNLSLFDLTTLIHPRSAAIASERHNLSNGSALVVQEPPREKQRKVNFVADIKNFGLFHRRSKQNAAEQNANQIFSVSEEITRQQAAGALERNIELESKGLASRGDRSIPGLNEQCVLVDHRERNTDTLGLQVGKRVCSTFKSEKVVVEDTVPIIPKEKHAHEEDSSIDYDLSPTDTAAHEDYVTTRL

NCCCn1c(C(=O)c2cc(Cl)c(N)c(Cl)c2)c2ccccc2[n+]1[O-]
active: activation [1] 179% | activation [2] 103% | inhibition [5] 83% | activation [12] 67.1% | inhibition [13] 14%
inactive: outcome [3] | outcome [4] | outcome [6] | outcome [7] | outcome [8] | outcome [9] | outcome [10] | outcome [11] | outcome [14] | outcome [15] | outcome [16]

O=C(C1CCCN(Cc2ccccc2)C1)N1CCc2ccccc2C1 (stereo not given)
inactive: outcome [3] | outcome [4] | outcome [5] | outcome [6] | outcome [7] | outcome [8] | outcome [9] | outcome [11] | outcome [13] | outcome [14] | outcome [15] | outcome [16]
active: activation [1] 105% | activation [2] 94% | activation [10] 71% | activation [12] 40.5%

O=S(=O)(c1ccc(Cl)cc1)N1CCN2CCCC2C1 (stereo not given)
active: activation [1] 103% | activation [10] 27% | activation [12] 18.1% | potentiation [14] 25.7%
inactive: outcome [2] | outcome [3] | outcome [4] | outcome [5] | outcome [6] | outcome [7] | outcome [8] | outcome [9] | outcome [11] | outcome [13] | outcome [15] | outcome [16]

CN(C)CCCN(C(=O)c1ccc(S(=O)(=O)N2CCCCCC2)cc1)c1nc2ccc(F)cc2s1
active: activation [1] 278% | activation [12] 44.3% | activation [15] 27.1%
inactive: outcome [2] | outcome [3] | outcome [4] | outcome [5] | outcome [6] | outcome [7] | outcome [8] | outcome [9] | outcome [10] | outcome [11] | outcome [13] | outcome [14] | outcome [16]

Cc1ccc(C)c(S(=O)(=O)N2CCN(C(=O)CCc3nc4ccccc4c(=O)[nH]3)CC2)c1
active: activation [1] 153% | activation [10] 39% | activation [12] 25.2%
inactive: outcome [2] | outcome [3] | outcome [4] | outcome [5] | outcome [6] | outcome [7] | outcome [8] | outcome [9] | outcome [11] | outcome [13] | outcome [14] | outcome [15] | outcome [16]

Cc1ccc(C2(O)CN(c3ccccc3C)C3=[N+]2CCS3)cc1 (stereo not given)
active: activation [1] 87% | activation [2] 76% | activation [10] 43.5%
inactive: outcome [3] | outcome [4] | outcome [5] | outcome [6] | outcome [7] | outcome [8] | outcome [9] | outcome [11] | outcome [12] | outcome [13] | outcome [14] | outcome [15] | outcome [16]

COc1ccc(-n2cc(CNCCc3ncc(C)[nH]3)c(-c3ccccc3Cl)n2)cc1
active: activation [1] 214% | activation [10] 30%
inactive: outcome [2] | outcome [3] | outcome [4] | outcome [5] | outcome [6] | outcome [7] | outcome [8] | outcome [9] | outcome [11] | outcome [12] | outcome [13] | outcome [14] | outcome [15] | outcome [16]

CCN(CC)CCSc1nc2ccc(OC)cc2[nH]1
active: activation [1] 90% | activation [2] 60% | activation [12] 31.6%
inactive: outcome [3] | outcome [4] | outcome [5] | outcome [6] | outcome [7] | outcome [8] | outcome [9] | outcome [10] | outcome [11] | outcome [13] | outcome [14] | outcome [15] | outcome [16]

CN(C)CCCN(C(=O)c1ccc(S(=O)(=O)N(C)C2CCCCC2)cc1)c1nc2ccc(F)cc2s1
active: activation [1] 155% | activation [12] 5.36%
inactive: outcome [2] | outcome [3] | outcome [4] | outcome [5] | outcome [6] | outcome [7] | outcome [8] | outcome [9] | outcome [10] | outcome [11] | outcome [13] | outcome [14] | outcome [15] | outcome [16]

Cc1cc(-c2nn(-c3ccccc3F)cc2CNCCc2cnc[nH]2)c(C)s1
inactive: outcome [3] | outcome [4] | outcome [5] | outcome [6] | outcome [7] | outcome [8] | outcome [9] | outcome [10] | outcome [11] | outcome [13] | outcome [14] | outcome [15] | outcome [16]
active: activation [1] 89% | activation [2] 87% | activation [12] 39.8%

CCOC(=O)C1(Cc2cccc(F)c2)CCN(Cc2cnc(C)s2)CC1
active: activation [10] 44%
inactive: outcome [1] | outcome [2] | outcome [3] | outcome [4] | outcome [5] | outcome [6] | outcome [7] | outcome [8] | outcome [9] | outcome [11] | outcome [12] | outcome [13] | outcome [14] | outcome [15] | outcome [16]

COc1ccccc1C(=O)NNC(=S)NC(=O)c1cccs1
inactive: outcome [2] | outcome [3] | outcome [4] | outcome [5] | outcome [6] | outcome [7] | outcome [8] | outcome [9] | outcome [10] | outcome [11] | outcome [13] | outcome [14] | outcome [16]
active: activation [1] 74% | activation [12] 59.6% | activation [15] 13.9%

CCn1c(N2CCN(C(=O)Nc3ccc(F)cc3)CC2)nc2ccccc21
active: activation [1] 119% | activation [10] 41% | activation [12] 28.1%
inactive: outcome [2] | outcome [3] | outcome [4] | outcome [5] | outcome [6] | outcome [7] | outcome [8] | outcome [9] | outcome [11] | outcome [13] | outcome [14] | outcome [15] | outcome [16]

Cc1ccccc1NC(=S)NCCc1ccccn1
inactive: outcome [2] | outcome [3] | outcome [4] | outcome [5] | outcome [6] | outcome [7] | outcome [8] | outcome [9] | outcome [10] | outcome [11] | outcome [13] | outcome [14] | outcome [15] | outcome [16]
active: activation [1] 143% | activation [12] 56.5%

CCOC(=O)c1oc2ccc(OC)cc2c1NC(=O)CN1CCN(C)CC1
active: activation [10] 32% | activation [12] 12.8%
inactive: outcome [1] | outcome [2] | outcome [3] | outcome [4] | outcome [5] | outcome [6] | outcome [7] | outcome [8] | outcome [9] | outcome [11] | outcome [13] | outcome [14] | outcome [15] | outcome [16]
